Experimental data taken from PubChem BioAssay (Tox21).
Results filed as inconclusive are left out. Where a call stands in place of a potency, no number is given. Values without a mark were called inactive. The source made the active and inactive calls. The call rests on the fitted dose curve; in most records, active means well fitted inhibition curve with a large enough effect in the signal ratio in the repeat runs (not every such curve was filed as active); inconclusive means weak or mixed curves; inactive means flat fitted curve, though single readings scatter; the % refers to the signal ratio.

Biological target: Progesterone receptor (Homo sapiens) (UniProt P06401)
Sequence (P06401 whole entry, looked up): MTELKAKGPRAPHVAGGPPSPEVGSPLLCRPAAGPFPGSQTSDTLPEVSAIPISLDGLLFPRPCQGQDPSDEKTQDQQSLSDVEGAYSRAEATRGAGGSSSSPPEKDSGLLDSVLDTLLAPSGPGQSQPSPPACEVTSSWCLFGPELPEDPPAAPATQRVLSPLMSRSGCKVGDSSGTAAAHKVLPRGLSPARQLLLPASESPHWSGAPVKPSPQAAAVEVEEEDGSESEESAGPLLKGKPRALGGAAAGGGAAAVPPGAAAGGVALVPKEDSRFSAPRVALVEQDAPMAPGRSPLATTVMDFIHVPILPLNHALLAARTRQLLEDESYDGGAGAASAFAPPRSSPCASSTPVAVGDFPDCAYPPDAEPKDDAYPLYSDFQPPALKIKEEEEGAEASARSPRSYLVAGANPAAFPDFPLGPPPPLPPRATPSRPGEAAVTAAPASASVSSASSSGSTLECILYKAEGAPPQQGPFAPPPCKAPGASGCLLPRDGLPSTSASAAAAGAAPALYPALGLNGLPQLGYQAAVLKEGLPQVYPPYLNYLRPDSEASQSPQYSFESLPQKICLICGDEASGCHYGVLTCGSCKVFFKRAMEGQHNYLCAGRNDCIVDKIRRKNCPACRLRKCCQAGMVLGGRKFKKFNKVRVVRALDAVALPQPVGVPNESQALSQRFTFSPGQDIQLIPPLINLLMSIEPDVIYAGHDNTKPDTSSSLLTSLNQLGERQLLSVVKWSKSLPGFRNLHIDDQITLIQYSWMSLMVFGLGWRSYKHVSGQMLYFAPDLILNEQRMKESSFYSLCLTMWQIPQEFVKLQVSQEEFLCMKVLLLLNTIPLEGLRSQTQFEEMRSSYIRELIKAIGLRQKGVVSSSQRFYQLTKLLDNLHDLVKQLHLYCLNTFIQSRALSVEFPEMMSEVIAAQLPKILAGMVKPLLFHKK
Assay: qHTS assay to identify small molecule antagonists of the progesterone receptor (PR) signaling pathway (AID 1346795)
Details: PR-UAS-bla HEK293T, beta-lactamase FRET ratio, 16 h; series mostly up to 42.5 µM
From the text: National Center for Advancing Translational Sciences [NCATS]
NIH Chemical Genomics Center [NCGC]
U.S. Environmental Protection Agency [EPA]
National Institutes of Environmental Health Sciences [NIEHS]
National Toxicology Program [NTP]
U.S. Food and Drug Administration [FDA]
Progesterone receptor (PR), a nuclear hormone receptor, plays an important role in development, metabolic homeostasis and reproduction. […] Endocrine disrupting chemicals (EDCs) and their interactions with steroid hormone receptors like PR causes disruption of normal endocrine function. To identify the compounds that inhibit PR signaling, a PR-UAS-bla GripTite cell line i.e. PR-UAS-bla HEK293T (Invitrogen, Carlsbad, CA, USA) containing a beta-lactamase reporter gene under the control of an Upstream Activator Sequence (UAS) was used to screen Tox21 10K compound library.
Tox21 Assay Protocol Summary:
PR-UAS-bla HEK293T cells were dispensed at 3,000 cells/4 uL of assay medium containing 2% charcoal stripped FBS per well into black wall/clear-bottom 1536-well plates using a Multidrop Combi (ThermoFisher Scientific, Waltham, MA) dispenser. After the assay plates were incubated at a 37C and 5% CO2 for 6 hr, 23 nL of compounds dissolved in DMSO, positive controls or DMSO only was transferred to the assay plate by a Pintool station (Kalypsys, San Diego, CA), followed by addition of 1 uL (1nM as final concentration) of Promegestone (R5020) in assay medium using a BioRAPTR FRD (Flying Reagent Dispenser, Aurora Discovery, San Diego, CA). The plates were incubated at 37C and 5% CO2 for 16 hr. Then 1 uL of LiveBLAzer B/G FRET substrate was added using a FRD. After the plates were incubated at room temperature for 2 hours, fluorescence intensity was measured by an Envision plate reader (PerkinElmer, Shelton, CT).
Potency means the concentration at half of the fitted maximal effect.

SMILES	Potency	activity change, negative = inhibition
CCCCCCCCCCCCN(CCCCCCCCCCCC)CCCCCCCCCCCC	inactive	–
CCCCCSCCCCC	inactive	–
O=c1[nH]c(=O)n([C@H]2C[C@H](O)[C@@H](CO)O2)cc1I	inactive	–
CC/C=C\CC/C=C/CO	inactive	–
COc1nc(N)nc2c1ncn2[C@@H]1O[C@H](CO)[C@@H](O)[C@@H]1O	inactive	–
N[C@H](C(=O)O)c1ccc(O)cc1	inactive	–
CO[C@]12C[C@@H](COC(=O)c3cncc(Br)c3)CN(C)[C@@H]1Cc1cn(C)c3cccc2c13	inactive	–
FC1(F)C(F)(F)C(F)(F)C2(F)C(F)(F)C(F)(F)C(F)(F)C(F)(F)C2(F)C1(F)F (stereo not given)	inactive	–
CO/N=C(/C(=O)N[C@@H]1C(=O)N2C(C(=O)OCOC(=O)C(C)(C)C)=C(C)CS[C@H]12)c1csc(N)n1	inactive	–
C=CCCCCCCCCC=O	inactive	–
OC[C@]1(O)OC[C@@H](O)[C@H](O)[C@@H]1O	inactive	–
CCC(=O)OC(C)c1ccccc1 (stereo not given)	inactive	–
N[C@@H](C(=O)N[C@@H]1C(=O)N2C(C(=O)O)=C(Cl)CS[C@H]12)c1ccccc1	–	5.57% [at 8.39 µM]
N=C(N)c1ccccc1	inactive	–
CC(C)NC(=O)NC(C)C	inactive	–
COCCCOCCCOC	inactive	–
CC(C)c1cc2c(cc1S(=O)(=O)O)[C@@]1(C)CCC[C@@](C)(C(=O)O)[C@@H]1CC2	inactive	–
NCCc1cnc[nH]1	inactive	–
CC(=O)OCC(CCn1cnc2cnc(N)nc21)COC(C)=O	inactive	–
COc1cc(C(=O)N2CCCCCCC2)cc(OC)c1OC	inactive	–

SMILES	Potency	activity change, negative = inhibition
CCOC(=O)c1c(C)n(C)c2ccc(O)cc12	inactive	–
Cc1[nH]c(=O)c(C#N)cc1-c1ccc2nccn2c1	inactive	–
CCCCOCCOCCOCCCC	inactive	–
O=Cc1cccc([N+](=O)[O-])c1	inactive	–
CN1C(=O)N(C)C(O)C1O (stereo not given)	inactive	–
NS(=O)(=O)c1cc(C(=O)O)cc(N2CCCC2)c1Oc1ccccc1	inactive	–
C=C(C)CS(=O)(=O)O	inactive	–
COC(=O)[C@@H](N)Cc1ccc(O)c(O)c1	inactive	–
CCOC(=O)Nc1ccc(NCc2ccc(F)cc2)nc1N	inactive	–
Cc1ccc(C#N)cc1	inactive	–
CCO[Si](CCC1CCC2OC2C1)(OCC)OCC (stereo not given)	inactive	–
CC(=O)Nc1ccc(S(N)(=O)=O)cc1	inactive	–
CC(C)CCCC(C)N (stereo not given)	inactive	–
O=C(O)COc1nn(Cc2ccccc2)c2ccccc12	inactive	–
C=C(C)C(=O)OCCCCCCCC(C)C	inactive	–
N=C(N)c1ccc2cc(OC(=O)c3ccc(N=C(N)N)cc3)ccc2c1	inactive	–
CC(=O)OC/C=C(\C)CC/C=C(\C)CCC=C(C)C	inactive	–
CC(C)(CC(=O)O)C(=O)O	inactive	–
CC(C)(O)C(=O)c1ccccc1	inactive	–
COC(=O)C1=C(C)NC(C)=C(C(=O)OC)C1c1ccccc1[N+](=O)[O-]	23.7 µM (active)	–
